Experimental data taken from PubChem BioAssay (NCI).
About 79,000 compounds went through this panel and 15% of them were active in at least one assay; those are over-represented in the sample as a whole. Activity calls are given as the source filed them. Cut-off read from the data, not from the text of the source: active = growth inhibition above about 70%; inactive = the rest.

Key:
[1] = NCI Yeast Anticancer Drug Screen. Data for the mec2-1 strain (AID 157); conditions: S. cerevisiae mec2-1 strain, stronger effect = higher value
In short: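 Vehicle-treated cultures served as reference for growth inhibition of compound-exposed mec2-1 yeast.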

[2] = NCI Yeast Anticancer Drug Screen. Data for the rad14 strain (AID 159);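 note: 0% = growth of vehicle-treated control cultures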; conditions: S. cerevisiae rad14 strain growth inhibition, stronger effect = higher value
In short: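 Yeast cells carrying a defined DNA-repair defect were exposed to compounds, and growth inhibition was calculated relative to vehicle-treated control cultures.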

[3] = NCI Yeast Anticancer Drug Screen. Data for the sgs1 mgt1 strain (AID 161);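 note: 0% = growth of cultures given vehicle only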; conditions: S. cerevisiae sgs1 mgt1 strain, stronger effect = higher value
In short: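 Read-out: growth inhibition vs vehicle controls. Cells: mutant yeast strain deficient in DNA damage repair.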

[4] = NCI Yeast Anticancer Drug Screen. Data for the CLN2oe strain (AID 163);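 note: 0% = growth of vehicle-only control cultures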; conditions: S. cerevisiae CLN2oe strain, stronger effect = higher value
In short: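 Inhibition relative to vehicle-treated yeast is reported. Cells: strain with genetic alteration in cell-cycle control, grown with compound.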

[5] = NCI Yeast Anticancer Drug Screen. Data for the cln2 rad14 strain (AID 165);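 note: 0% = growth equal to vehicle treated cultures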; conditions: S. cerevisiae cln2 rad14 strain, stronger effect = higher value
In short: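 Each compound was tested on cln2 rad14 yeast. Inhibition of growth was calculated against vehicle-exposed controls.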

[6] = NCI Yeast Anticancer Drug Screen. Data for the bub3 strain (AID 167); conditions: S. cerevisiae bub3 mutant strain, stronger effect = higher value
In short: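 Compounds were applied to a genetically altered yeast strain carrying a cell-cycle control defect. Growth inhibition was scored against vehicle-treated controls.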

[7] = NCI Yeast Anticancer Drug Screen. Data for the wt2 strain (AID 169);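 note: 0% = growth of vehicle-treated yeast cultures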; conditions: S. cerevisiae wt2 strain growth inhibition, stronger effect = higher value
In short: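 Inhibition of yeast growth was determined after compound treatment, normalised to controls receiving only vehicle.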

[8] = NCI Yeast Anticancer Drug Screen. Data for the mlh1 strain (AID 171);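 note: 0% = growth of vehicle-treated control cultures of the same strain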; conditions: S. cerevisiae mlh1 strain growth inhibition, stronger effect = higher value
In short: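 Vehicle-normalised growth inhibition of a repair- or checkpoint-altered yeast strain following compound treatment.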

[9] = NCI Yeast Anticancer Drug Screen. Data for the sgs1 strain (AID 173);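 note: 0% = growth of vehicle-only control cultures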; conditions: S. cerevisiae sgs1 mutant, stronger effect = higher value
In short: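 Screen format: yeast with repair or checkpoint alterations, compound exposure, growth read relative to vehicle.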

[10] = NCI Yeast Anticancer Drug Screen. Data for the mlh1 rad18 strain (AID 175); conditions: S. cerevisiae mlh1 rad18 strain growth inhibition, stronger effect = higher value
In short: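 Vehicle-treated cultures served as the reference for growth inhibition in a yeast strain carrying DNA damage repair alterations exposed to each compound.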

[11] = NCI Yeast Anticancer Drug Screen. Data for the rad18 strain (AID 177); conditions: S. cerevisiae rad18 mutant growth inhibition, stronger effect = higher value
In short: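 Test articles were incubated with altered yeast defective in DNA damage repair. Results are given as inhibition of growth versus vehicle.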

[12] = NCI Yeast Anticancer Drug Screen. Data for the rad52 strain (AID 147);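 note: 0% = growth of vehicle-treated control cultures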; conditions: S. cerevisiae rad52 mutant growth inhibition, stronger effect = higher value
In short: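 Vehicle-treated cultures served as the reference for growth inhibition of compound-exposed yeast bearing a DNA repair mutation.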

[13] = NCI Yeast Anticancer Drug Screen. Data for the wt1 strain (AID 149);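 note: 0% = growth of vehicle-treated wt1 cultures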; conditions: S. cerevisiae wt1 strain (SPY 50644) growth inhibition, stronger effect = higher value
In short: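 Yeast wt1 strain exposed to compounds; growth inhibition measured relative to vehicle-treated controls.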

[14] = NCI Yeast Anticancer Drug Screen. Data for the rad50EPP+ strain (AID 151);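 note: 0% = growth of vehicle-treated control cultures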; conditions: S. cerevisiae rad50 mutant strain, stronger effect = higher value
In short: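 In this screen, rad50EPP+ yeast were exposed to compounds. Growth inhibition was scored against vehicle-treated controls.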

[15] = NCI Yeast Anticancer Drug Screen. Data for the mgt1 strain (AID 153); conditions: S. cerevisiae mgt1 mutant growth inhibition, stronger effect = higher value
In short: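 mgt1 strain exposed; growth vs vehicle control recorded as inhibition.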

[16] = NCI Yeast Anticancer Drug Screen. Data for the rad50 strain (AID 155);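 note: 0% = growth of vehicle-only cultures of the same strain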; conditions: S. cerevisiae rad50 strain growth inhibition, stronger effect = higher value
In short: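 Yeast carrying a defined DNA repair defect were exposed to test compounds, and growth was compared with vehicle-treated controls to give percent inhibition.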

[17] = at 5.0 µM (retest, dose inferred, filed as 0.5)
[18] = at 50.0 µM (retest, dose inferred, filed as 5.0)

Measured: growth inhibition

C(=C\c1ccccc1)/COc1ccccc1C(N1CCOCC1)n1nc2ccccc2n1 (centres undefined)
inactive: [1]; [17] 3% | [1]; at 11.0 µM -1% | [2]; at 1.2 µM -4% | [2]; at 3.7 µM 0% | [2]; at 11.0 µM 35% | [3]; [17] -1% | [4]; at 1.2 µM 0% | [4]; at 3.7 µM -9% | [4]; at 11.0 µM -10% | [4]; at 33.0 µM 11% | [5]; [17] 11% | [6]; at 1.2 µM 1% | [6]; at 3.7 µM -14% | [6]; [17] 3% | [6]; at 11.0 µM -4% | [7]; at 1.2 µM -4% | [7]; at 3.7 µM 1% | [7]; at 11.0 µM 25% | [8]; at 1.2 µM -2% | [8]; at 3.7 µM -2% | [8]; at 11.0 µM 37% | [9]; at 1.2 µM 23% | [9]; at 3.7 µM 22% | [9]; at 11.0 µM 54% | [10]; [17] 16% | [11]; at 1.2 µM -2% | [11]; at 3.7 µM -7% | [11]; at 11.0 µM 6%
active: [1]; at 33.0 µM 86% | [1]; [18] 95% | [1]; at 50.0 µM 98.8% | [1]; at 100.0 µM 98% | [2]; at 33.0 µM 97% | [2]; at 100.0 µM 98% | [3]; [18] 97% | [3]; at 50.0 µM 97.9% | [4]; at 100.0 µM 93% | [5]; [18] 81% | [5]; at 50.0 µM 91.2% | [6]; at 33.0 µM 86% | [6]; [18] 98% | [6]; at 50.0 µM 98.3% | [6]; at 100.0 µM 97% | [7]; at 33.0 µM 95% | [7]; at 100.0 µM 99% | [8]; at 33.0 µM 93% | [8]; at 100.0 µM 97% | [9]; at 33.0 µM 96% | [9]; at 100.0 µM 99% | [10]; [18] 99% | [10]; at 50.0 µM 99% | [11]; at 33.0 µM 86% | [11]; at 100.0 µM 98%

O=C(NCCCCNCCCNC(=O)c1cc(-c2ccccc2)nc2ccccc12)c1cc(-c2ccccc2)nc2ccccc12
inactive: [12]; at 1.2 µM -1% | [12]; at 3.7 µM -1% | [12]; at 11.0 µM -3% | [12]; at 33.0 µM 40% | [13]; at 1.2 µM 6% | [13]; at 3.7 µM 2% | [13]; at 11.0 µM 2% | [13]; at 33.0 µM 5% | [14]; at 1.2 µM 1% | [14]; at 3.7 µM 4% | [14]; at 11.0 µM 12% | [14]; at 33.0 µM 32% | [15]; at 1.2 µM 2% | [15]; at 3.7 µM 2% | [15]; at 11.0 µM -1% | [15]; at 33.0 µM 59% | [16]; at 1.2 µM -5% | [16]; at 3.7 µM -5% | [16]; [17] -29% | [16]; at 11.0 µM -3% | [1]; at 1.2 µM -1% | [1]; at 3.7 µM -3% | [1]; [17] -15% | [1]; at 11.0 µM -4% | [1]; at 33.0 µM 56% | [1]; [18] 59% | [2]; at 1.2 µM 0% | [2]; at 3.7 µM -2% | [2]; at 11.0 µM 1% | [3]; [17] -16% | [3]; [18] 58% | [4]; at 1.2 µM 1% | [4]; at 3.7 µM -1% | [4]; at 11.0 µM -1% | [4]; at 33.0 µM 43% | [5]; [17] 40% | [5]; [18] 55% | [6]; at 1.2 µM -2% | [6]; at 3.7 µM -1% | [6]; [17] -8% | [6]; at 11.0 µM -2% | [6]; at 33.0 µM 50% | [6]; [18] 65% | [7]; at 1.2 µM 2% | [7]; at 3.7 µM -1% | [7]; at 11.0 µM -2% | [7]; at 33.0 µM 20% | [8]; at 1.2 µM 0% | [8]; at 3.7 µM -1% | [8]; at 11.0 µM 0% | [8]; at 33.0 µM 63% | [9]; at 1.2 µM 0% | [9]; at 3.7 µM 0% | [9]; at 11.0 µM 1% | [9]; at 33.0 µM 33% | [10]; [17] -13% | [10]; at 50.0 µM 39.5% | [11]; at 1.2 µM 0% | [11]; at 3.7 µM -1% | [11]; at 11.0 µM -1%
active: [12]; at 100.0 µM 92% | [13]; at 100.0 µM 91% | [14]; at 100.0 µM 91% | [15]; at 100.0 µM 94% | [16]; at 33.0 µM 81% | [16]; [18] 97% | [16]; at 50.0 µM 97% | [16]; at 100.0 µM 92% | [1]; at 50.0 µM 97.3% | [1]; at 100.0 µM 94% | [2]; at 33.0 µM 96% | [2]; at 100.0 µM 94% | [3]; at 50.0 µM 97.5% | [4]; at 100.0 µM 91% | [5]; at 50.0 µM 97.6% | [6]; at 50.0 µM 97.2% | [6]; at 100.0 µM 92% | [7]; at 100.0 µM 93% | [8]; at 100.0 µM 94% | [9]; at 100.0 µM 93% | [10]; [18] 92% | [11]; at 33.0 µM 89% | [11]; at 100.0 µM 91%

Cc1ccc(-c2ccc(Nc3c4ccccc4nc4ccccc34)cc2)cn1
active: [12]; at 11.0 µM 90% | [12]; at 33.0 µM 95% | [12]; at 100.0 µM 92% | [13]; at 33.0 µM 90% | [14]; at 11.0 µM 85% | [14]; at 33.0 µM 95% | [14]; at 100.0 µM 95% | [15]; at 33.0 µM 83% | [15]; at 100.0 µM 95% | [16]; [17] 81% | [16]; at 11.0 µM 90% | [16]; at 33.0 µM 93% | [16]; [18] 97% | [16]; at 50.0 µM 97% | [16]; at 100.0 µM 88% | [1]; at 33.0 µM 86% | [1]; [18] 98% | [1]; at 50.0 µM 90.4% | [1]; at 100.0 µM 84% | [2]; at 33.0 µM 75% | [3]; [18] 75% | [3]; at 50.0 µM 80.2% | [4]; at 33.0 µM 85% | [4]; at 100.0 µM 73% | [5]; [18] 70% | [6]; at 33.0 µM 79% | [6]; [18] 84% | [7]; at 33.0 µM 92% | [8]; at 33.0 µM 88% | [8]; at 100.0 µM 72% | [10]; [18] 89% | [10]; at 50.0 µM 90.1%
inactive: [12]; at 1.2 µM 6% | [12]; at 3.7 µM 48% | [13]; at 1.2 µM 30% | [13]; at 3.7 µM 20% | [13]; at 11.0 µM 43% | [13]; at 100.0 µM 67% | [14]; at 1.2 µM 22% | [14]; at 3.7 µM 44% | [15]; at 1.2 µM 4% | [15]; at 3.7 µM -5% | [15]; at 11.0 µM 7% | [16]; at 1.2 µM 15% | [16]; at 3.7 µM 60% | [1]; at 1.2 µM -20% | [1]; at 3.7 µM -25% | [1]; [17] 9% | [1]; at 11.0 µM 11% | [2]; at 1.2 µM -27% | [2]; at 3.7 µM -19% | [2]; at 11.0 µM -4% | [2]; at 100.0 µM 59% | [3]; [17] 8% | [4]; at 1.2 µM 15% | [4]; at 3.7 µM 19% | [4]; at 11.0 µM 29% | [5]; [17] 37% | [5]; at 50.0 µM 58.6% | [6]; at 1.2 µM -5% | [6]; at 3.7 µM -45% | [6]; [17] 5% | [6]; at 11.0 µM -12% | [6]; at 50.0 µM 25.5% | [6]; at 100.0 µM 36% | [7]; at 1.2 µM -14% | [7]; at 3.7 µM 2% | [7]; at 11.0 µM 22% | [7]; at 100.0 µM 39% | [8]; at 1.2 µM 5% | [8]; at 3.7 µM 2% | [8]; at 11.0 µM 18% | [10]; [17] 16%
